This is a sample that favours compounds with a hit; in the whole collection about 4.1% have one here.
PRMT1 inh: inhibitors of human PRMT1. Q99873. recombinant PRMT1, activity-based probe fluorescence polarization. inhibition, % at 2.79 µM. 370,000 compounds, 1.3% hits. AID 652257;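 active = inhibition above about 21% made by adding two undisclosed values, limit read from the data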
MBD2 DNA inh: MBD2-methylated oligo binding inhibition; TR-FRET, MBD2 binding to methylated oligonucleotide; 370,000 compounds, 0.31% hits; Q9UBB5; inhibition, % at 4.4 µM; in the data active = inhibition above about 13%
LEDGF integ inh: blocks HIV-1 LEDGF/p75-dependent DNA integration | TR-FRET IN-LEDGF/p75 DNA integration, Eu/Cy5 | inhibition, % at 3.7 µM | 370,000 compounds, 0.64% hits;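 active = inhibition above the screen-wide mean plus 3 SD, cut at about 13% in these data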;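 note: signal is the Cy5 over europium emission ratio at 671 and 618 nm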
rCAG binder: binds r(CAG) RNA repeats. r(CAG) RNA repeat, TO-PRO-1 dye displacement fluorescence. inhibition, % at 3 µM. 370,000 compounds, 1.3% hits. AID 651821;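 active = inhibition above the plate cutoff, the mean of all test compounds on that plate plus 3 SD, cut at about 35% in these data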;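 note: higher means more dye released from RNA so lower well fluorescence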
UHRF1 binding: UHRF1 methyl-DNA binding inhibition. 370,000 compounds, 0.75% hits. AID 687016. inhibition, % at 4.4 µM. UHRF1 binding to methylated oligo, TR-FRET. Q96T88; in the data active = inhibition above about 21%;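 note: UHRF1 SRA domain binding a hemimethylated CpG hairpin DNA probe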
ABHD5 PLIN5 PPI: ABHD5-PLIN5 protein interaction inhibition; Q00G26+Q8WTS1; Split G. princeps luciferase complementation, luminescence, 4 h; inhibition, % at 4 µM; 360,000 compounds, 0.78% hits;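 active = inhibition above the mean inhibition across every tested compound plus 3 SD, cut at about 22% in these data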
ABHD5-PLIN5 conf: ABHD5-PLIN5 interaction inhibition, confirmed; biochemical ABHD5-PLIN5 interaction, luminescence; shares compounds with ABHD5 PLIN5 PPI; 2,200 compounds, 67% hits; inhibition, % at 4 µM; in the data active = inhibition above about 23%
HNF4 counter: active in HNF4 split-luciferase counter-screen for ABHD5-PLIN5 inhibitors | shares compounds with ABHD5 PLIN5 PPI | HNF4 dimerization, luminescence, biochemical | inhibition, % at 4 µM | 2,200 compounds, 77% hits;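 active = mean inhibition across replicate wells exceeding the computed hit threshold, cut at about 13% in these data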;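 note: light from luciferase halves that rejoin when HNF4 fusion proteins dimerize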
A number is an active result; n = inactive; x = not tested or not shown.

SMILES | PRMT1 inh | MBD2 DNA inh | LEDGF integ inh | rCAG binder | UHRF1 binding | ABHD5 PLIN5 PPI | ABHD5-PLIN5 conf | HNF4 counter
O=C(O)CC1S/C(=N/N=C/C=C/c2ccccc2[N+](=O)[O-])NC1=O (configuration not stated) | n | n | n | n | n | n | x | x
CCOc1ccc(-n2c(SCC(=O)Nc3nccs3)nnc2-c2ccoc2C)cc1 | n | n | n | n | n | n | x | x
CN1C(=O)[C@@]2(C3=C(CCCC3=O)OC3=C2C(=O)CC(C)(C)C3)c2ccccc21 | n | n | n | n | n | x | x | x
O=C(/C=C/c1ccnc2ccccc12)c1cccs1 | n | n | n | n | n | 63 | 92 | 92
Cc1cc(Cl)ccc1OC(C)C(=O)Nc1ccc(S(=O)(=O)N2CCOCC2)cc1 (configuration not stated) | n | n | n | n | n | n | x | x
COc1ccc(C(C[N+](=O)[O-])c2c(C)cc3ccccn23)c(OC)c1 (configuration not stated) | n | n | n | n | n | 29.5 | 44.9 | 28.9
C=CC[C@H]1c2ccccc2[C@H]2N3N=Cc4ccccc4[C@H]3[C@H](CCCC)C(=O)N2N1C(=O)NCc1ccccc1 | n | n | n | n | n | x | x | x
COc1ccc(-n2cc(CNC3CCN(C)CC3)c(-c3cccc(F)c3)n2)cc1 | n | n | n | n | n | 32 | n | n
COc1cc(OC)cc(C(C)c2ccc(-c3ccccc3)cc2)c1 (configuration not stated) | n | n | n | x | n | x | x | x
CS(=O)(=O)c1ccc(Sc2nc3ccccc3s2)c([N+](=O)[O-])c1 | x | x | x | x | x | n | x | x
CCCOc1ccc(/C=N/Nc2ccccc2[N+](=O)[O-])c(O)c1 | n | n | n | n | n | n | x | x
O=C(Nc1ccc2nc3n(c(=O)c2c1)CCCCC3)c1c(F)ccc([N+](=O)[O-])c1F | n | n | 17 | n | n | 36 | 61 | 56
Cc1cc(C)c2nc(-c3ccccn3)cc(C(=O)NCc3ccco3)c2c1 | n | n | n | n | n | 45.1 | n | 25.6
COC(=O)[C@]12CCCCC=C1N(Cc1ccc(OC)cc1)C(=O)[C@@H]2CC(=O)N1CCN(C(=O)c2ccco2)CC1 | n | n | n | n | n | x | x | x
CC(=O)NC(CSC(CC(=O)c1ccco1)c1ccc(C)cc1)C(=O)O (configuration not stated) | n | n | n | n | n | 49.9 | 39.8 | 39.8
O=C(NCc1ccccc1)OCCN1C(=O)CCC12CCCCC2 | n | n | n | n | n | x | x | x
Cc1[nH]nc(-c2cccnc2)c1N=NN(C)C | n | n | n | n | n | 61.7 | 73.1 | 78.8
CC(/C=C1\SC(=S)N(NC(=O)c2ccc(C)cc2)C1=O)=C\c1ccccc1 | x | x | x | x | x | n | x | x
N#C/C(=C/c1cccc(O)c1)C(=O)NCc1ccc(Cl)cc1 | n | n | n | n | n | 24 | 64 | 55
O=C1CC(c2ccc(Cl)cc2)CC(=O)C1CS(=O)(=O)c1ccccc1 (configuration not stated) | n | n | n | n | n | 25.4 | 43.1 | 82.8
CCC(=O)Nc1cccc(C(=O)/C=C/c2ccccc2)c1 | n | n | n | n | n | 68 | 75 | 53
Cc1ccc(S(=O)(=O)/N=C/c2ccco2)cc1 | n | n | n | n | n | 91.7 | n | n
Cc1ccc(SC2=C(Sc3ccc(C)cc3)C(=O)c3ccccc3C2=O)cc1 | n | n | n | n | n | 25 | 63 | 12
COc1ccc(-n2c(COc3ccc(C)cc3)nnc2SCC(=O)c2ccc(-c3ccccc3)cc2)cc1 | n | n | n | n | n | x | x | x
O=C1/C(=C/c2ccccc2)CCc2ccc(Cl)nc21 | n | n | n | n | n | 76 | 91 | 74
Cc1nc2ccccc2c(N)c1C(=O)/C=C/c1ccccc1 | n | n | n | n | n | 34 | 41 | 37
O=C(CSC1=NCCS1)Nc1ccc(F)cc1 | n | n | n | n | n | n | x | x
CCCC(=O)N1CCC[C@]2(CC[C@H](CCC#N)O2)C1 | n | n | n | n | n | x | x | x
CN(C)C(=O)N1CCN(C(=O)[C@H]2O[C@@H](n3ccc(N)nc3=O)[C@H](O)[C@@H]2O)CC1 | n | n | n | n | n | x | x | x
